The target of assay [1] is T1, Serine/threonine-protein kinase TBK1 (Homo sapiens) (UniProt Q9UHD2).
T1 sequence (whole entry): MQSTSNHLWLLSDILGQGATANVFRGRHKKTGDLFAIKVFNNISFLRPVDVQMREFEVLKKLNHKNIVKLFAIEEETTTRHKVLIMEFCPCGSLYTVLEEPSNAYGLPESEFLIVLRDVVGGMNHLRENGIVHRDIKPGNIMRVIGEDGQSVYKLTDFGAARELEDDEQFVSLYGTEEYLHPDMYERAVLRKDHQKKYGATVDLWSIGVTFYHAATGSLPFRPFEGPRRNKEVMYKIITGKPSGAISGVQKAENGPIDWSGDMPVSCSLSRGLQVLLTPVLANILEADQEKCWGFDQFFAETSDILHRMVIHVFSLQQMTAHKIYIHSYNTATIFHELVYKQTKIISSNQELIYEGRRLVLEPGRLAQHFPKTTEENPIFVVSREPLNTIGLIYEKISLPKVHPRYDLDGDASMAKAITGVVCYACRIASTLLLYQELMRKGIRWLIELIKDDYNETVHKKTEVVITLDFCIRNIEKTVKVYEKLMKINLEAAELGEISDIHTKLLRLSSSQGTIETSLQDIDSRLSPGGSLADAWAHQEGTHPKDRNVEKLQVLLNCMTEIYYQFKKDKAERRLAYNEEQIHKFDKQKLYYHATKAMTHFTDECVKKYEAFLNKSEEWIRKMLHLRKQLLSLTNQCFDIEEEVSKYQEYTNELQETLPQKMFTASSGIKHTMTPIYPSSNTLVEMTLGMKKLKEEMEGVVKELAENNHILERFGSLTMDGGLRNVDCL
The conditions noted are these: at 10 µM.

In assay [2] the target is T2, TGF-beta receptor type-1 (Homo sapiens) (UniProt P36897).
T2 sequence (whole entry): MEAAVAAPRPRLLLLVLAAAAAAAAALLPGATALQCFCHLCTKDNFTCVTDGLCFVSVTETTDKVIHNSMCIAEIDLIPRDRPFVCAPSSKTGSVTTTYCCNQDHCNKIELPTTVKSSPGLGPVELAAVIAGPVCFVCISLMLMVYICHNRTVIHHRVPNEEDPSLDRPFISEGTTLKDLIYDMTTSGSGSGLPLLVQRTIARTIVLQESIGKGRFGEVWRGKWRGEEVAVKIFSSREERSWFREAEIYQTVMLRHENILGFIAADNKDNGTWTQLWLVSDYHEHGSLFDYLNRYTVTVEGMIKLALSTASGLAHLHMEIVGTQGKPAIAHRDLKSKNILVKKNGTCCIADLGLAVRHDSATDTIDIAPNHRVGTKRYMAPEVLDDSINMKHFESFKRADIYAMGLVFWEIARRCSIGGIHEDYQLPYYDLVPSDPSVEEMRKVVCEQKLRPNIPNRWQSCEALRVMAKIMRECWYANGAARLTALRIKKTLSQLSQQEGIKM
To be noted: at 1 µM.

Assay [3] deals with T2, TGF-beta receptor type-1 (Homo sapiens). The conditions noted are these: at 10 µM.
For assay [4], the target named is Insulin-like growth factor 1 receptor (Homo sapiens) (UniProt P08069). The conditions noted are these: at 1 µM.
Insulin-like growth factor 1 receptor (Homo sapiens), sequence (P08069 31-736 limits assumed): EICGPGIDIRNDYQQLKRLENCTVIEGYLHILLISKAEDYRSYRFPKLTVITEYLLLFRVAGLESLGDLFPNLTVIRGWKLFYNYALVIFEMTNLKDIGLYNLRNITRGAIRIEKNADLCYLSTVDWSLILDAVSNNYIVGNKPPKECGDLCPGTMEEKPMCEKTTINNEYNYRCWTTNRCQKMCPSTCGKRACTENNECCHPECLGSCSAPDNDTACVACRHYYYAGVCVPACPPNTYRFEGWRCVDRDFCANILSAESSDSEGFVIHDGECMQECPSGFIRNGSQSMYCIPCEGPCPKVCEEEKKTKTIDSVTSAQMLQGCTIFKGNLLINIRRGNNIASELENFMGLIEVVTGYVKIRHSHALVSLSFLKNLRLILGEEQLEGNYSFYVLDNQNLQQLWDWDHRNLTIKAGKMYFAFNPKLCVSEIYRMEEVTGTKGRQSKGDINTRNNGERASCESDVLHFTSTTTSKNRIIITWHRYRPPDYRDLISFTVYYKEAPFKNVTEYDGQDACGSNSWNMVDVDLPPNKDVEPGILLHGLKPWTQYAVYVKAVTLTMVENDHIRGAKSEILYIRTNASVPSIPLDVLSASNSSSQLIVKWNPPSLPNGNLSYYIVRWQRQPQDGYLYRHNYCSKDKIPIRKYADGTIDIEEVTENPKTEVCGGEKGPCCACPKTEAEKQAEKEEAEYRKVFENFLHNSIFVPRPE
Insulin-like growth factor 1 receptor (Homo sapiens), sequence (P08069 741-1367 limits assumed): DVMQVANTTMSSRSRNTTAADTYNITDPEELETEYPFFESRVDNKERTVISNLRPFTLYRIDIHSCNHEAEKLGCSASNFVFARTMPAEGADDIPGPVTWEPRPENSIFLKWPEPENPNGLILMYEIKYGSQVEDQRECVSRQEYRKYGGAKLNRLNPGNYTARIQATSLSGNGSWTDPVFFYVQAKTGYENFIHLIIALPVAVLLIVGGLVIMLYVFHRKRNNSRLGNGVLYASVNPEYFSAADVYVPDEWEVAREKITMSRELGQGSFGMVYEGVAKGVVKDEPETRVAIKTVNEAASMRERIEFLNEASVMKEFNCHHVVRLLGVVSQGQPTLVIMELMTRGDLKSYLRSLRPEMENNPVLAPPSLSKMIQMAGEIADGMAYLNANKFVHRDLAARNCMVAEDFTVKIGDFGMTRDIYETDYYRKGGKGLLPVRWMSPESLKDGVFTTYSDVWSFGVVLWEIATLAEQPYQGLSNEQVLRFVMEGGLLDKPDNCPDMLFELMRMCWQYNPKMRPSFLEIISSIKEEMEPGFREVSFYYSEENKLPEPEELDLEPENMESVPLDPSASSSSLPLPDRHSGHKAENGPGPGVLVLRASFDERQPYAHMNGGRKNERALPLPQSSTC
The target is the same in assay [5]. To be noted: at 10 µM.
Assay [6] addresses T3, Inhibitor of nuclear factor kappa-B kinase subunit alpha (Homo sapiens) (UniProt O15111).
T3 sequence (whole entry): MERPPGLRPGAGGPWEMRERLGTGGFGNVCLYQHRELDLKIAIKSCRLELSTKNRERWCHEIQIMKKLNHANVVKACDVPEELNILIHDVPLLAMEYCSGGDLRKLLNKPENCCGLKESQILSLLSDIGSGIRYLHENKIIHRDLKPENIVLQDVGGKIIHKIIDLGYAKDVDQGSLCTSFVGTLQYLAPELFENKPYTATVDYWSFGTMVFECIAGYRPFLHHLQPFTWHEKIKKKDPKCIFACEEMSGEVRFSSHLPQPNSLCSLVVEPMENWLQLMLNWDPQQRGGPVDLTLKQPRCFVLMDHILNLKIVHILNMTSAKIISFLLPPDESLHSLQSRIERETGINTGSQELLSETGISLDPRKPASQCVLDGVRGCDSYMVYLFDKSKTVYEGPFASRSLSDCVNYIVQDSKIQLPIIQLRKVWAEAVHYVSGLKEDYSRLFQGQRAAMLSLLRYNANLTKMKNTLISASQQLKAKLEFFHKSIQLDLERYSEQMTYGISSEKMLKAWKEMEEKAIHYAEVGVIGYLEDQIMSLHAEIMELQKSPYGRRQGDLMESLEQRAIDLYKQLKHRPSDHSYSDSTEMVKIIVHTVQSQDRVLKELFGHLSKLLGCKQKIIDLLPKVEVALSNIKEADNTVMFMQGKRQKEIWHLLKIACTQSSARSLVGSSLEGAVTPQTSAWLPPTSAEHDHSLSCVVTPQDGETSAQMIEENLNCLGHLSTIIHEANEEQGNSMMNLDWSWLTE
The conditions noted are these: at 1 µM.

In assay [7] the target is T3, Inhibitor of nuclear factor kappa-B kinase subunit alpha (Homo sapiens). To be noted: at 10 µM.
Assay [8] has as its target T4, Inhibitor of nuclear factor kappa-B kinase subunit beta (Homo sapiens) (UniProt O14920).
T4 sequence (whole entry): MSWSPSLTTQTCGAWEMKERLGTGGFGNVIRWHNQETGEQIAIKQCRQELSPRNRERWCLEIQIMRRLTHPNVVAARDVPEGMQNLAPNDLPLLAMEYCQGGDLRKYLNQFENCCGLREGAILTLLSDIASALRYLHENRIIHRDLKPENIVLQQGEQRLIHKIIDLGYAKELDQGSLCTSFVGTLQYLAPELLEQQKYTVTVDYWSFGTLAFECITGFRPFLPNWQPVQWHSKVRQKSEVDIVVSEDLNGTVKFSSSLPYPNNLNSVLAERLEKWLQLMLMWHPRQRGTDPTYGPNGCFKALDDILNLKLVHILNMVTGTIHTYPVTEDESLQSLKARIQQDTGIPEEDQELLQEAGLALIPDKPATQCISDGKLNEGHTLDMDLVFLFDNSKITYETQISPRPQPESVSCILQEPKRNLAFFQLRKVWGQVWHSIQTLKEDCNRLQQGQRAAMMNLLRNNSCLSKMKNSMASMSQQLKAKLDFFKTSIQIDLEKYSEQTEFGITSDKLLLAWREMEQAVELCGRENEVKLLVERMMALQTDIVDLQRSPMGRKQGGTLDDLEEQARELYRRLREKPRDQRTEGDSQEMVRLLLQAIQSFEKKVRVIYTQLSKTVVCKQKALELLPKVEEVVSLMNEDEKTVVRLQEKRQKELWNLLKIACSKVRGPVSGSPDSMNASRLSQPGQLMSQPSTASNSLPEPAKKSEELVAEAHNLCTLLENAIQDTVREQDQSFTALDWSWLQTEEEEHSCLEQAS
To be noted: at 1 µM.

For assay [9], the target named is T4, Inhibitor of nuclear factor kappa-B kinase subunit beta (Homo sapiens). The conditions noted are these: at 10 µM.
The target in assay [10] is Insulin receptor (Homo sapiens) (UniProt P06213). The conditions noted are these: at 1 µM.
Insulin receptor (Homo sapiens), sequence (P06213 28-758 limits assumed): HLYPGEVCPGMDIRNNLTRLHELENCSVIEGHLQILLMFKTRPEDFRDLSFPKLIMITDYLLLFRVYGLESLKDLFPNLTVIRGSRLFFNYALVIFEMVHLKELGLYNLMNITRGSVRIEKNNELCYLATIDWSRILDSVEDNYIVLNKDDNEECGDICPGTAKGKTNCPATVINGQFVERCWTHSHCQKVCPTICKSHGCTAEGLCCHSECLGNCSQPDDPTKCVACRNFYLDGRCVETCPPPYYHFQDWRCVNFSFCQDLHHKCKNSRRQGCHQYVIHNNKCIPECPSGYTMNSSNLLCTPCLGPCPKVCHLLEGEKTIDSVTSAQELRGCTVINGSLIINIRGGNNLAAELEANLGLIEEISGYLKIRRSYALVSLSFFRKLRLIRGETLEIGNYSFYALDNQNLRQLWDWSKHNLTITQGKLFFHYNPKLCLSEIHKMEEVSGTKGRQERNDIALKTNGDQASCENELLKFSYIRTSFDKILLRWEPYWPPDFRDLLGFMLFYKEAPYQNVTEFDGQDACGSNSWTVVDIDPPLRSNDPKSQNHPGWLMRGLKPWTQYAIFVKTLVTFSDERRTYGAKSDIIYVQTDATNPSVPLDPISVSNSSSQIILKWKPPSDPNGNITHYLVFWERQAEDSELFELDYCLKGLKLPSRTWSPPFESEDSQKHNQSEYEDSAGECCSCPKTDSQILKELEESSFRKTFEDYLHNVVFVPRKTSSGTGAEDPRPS
Insulin receptor (Homo sapiens), sequence (P06213 763-1382 limits assumed): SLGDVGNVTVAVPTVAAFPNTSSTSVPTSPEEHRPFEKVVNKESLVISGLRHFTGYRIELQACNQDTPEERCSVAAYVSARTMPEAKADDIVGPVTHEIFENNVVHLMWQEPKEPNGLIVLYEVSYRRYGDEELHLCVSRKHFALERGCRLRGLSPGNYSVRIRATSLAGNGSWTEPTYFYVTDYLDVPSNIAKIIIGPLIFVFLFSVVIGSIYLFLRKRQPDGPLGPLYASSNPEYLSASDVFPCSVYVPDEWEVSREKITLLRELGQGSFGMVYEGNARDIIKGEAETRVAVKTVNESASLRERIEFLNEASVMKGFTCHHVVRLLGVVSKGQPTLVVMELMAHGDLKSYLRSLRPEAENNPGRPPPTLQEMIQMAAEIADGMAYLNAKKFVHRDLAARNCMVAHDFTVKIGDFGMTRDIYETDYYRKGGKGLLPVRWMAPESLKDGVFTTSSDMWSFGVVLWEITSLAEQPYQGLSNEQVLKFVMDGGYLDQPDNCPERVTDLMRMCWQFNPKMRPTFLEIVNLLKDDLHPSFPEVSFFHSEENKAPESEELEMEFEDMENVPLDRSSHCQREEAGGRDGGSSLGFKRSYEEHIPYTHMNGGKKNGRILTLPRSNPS

Molecules are shown by their SMILES.

In the case of `CC(C)n1cnc2c(NCc3ccccc3)nc(NCCCO)nc21`, the residual activity in [1] is 66%; in [2] it was 93%; in assay [3] it was 81%; in [4], 90%; in assay [5], 87%; in assay [6], 116%. For the same compound, the residual activity in assay [7] amounted to 104%; in assay [8], 110%; in assay [9], 94%; in assay [10], 91%.

These data come from ChEMBL document CHEMBL2218924, “A broad activity screen in support of a chemogenomic map for kinase signalling research and drug discovery” (Biochem J, 2013).
